Records with an inconclusive call do not appear. Active and inactive are the calls of the source. Calls come from the whole dose curve; as a rule, active = well fitted cell-killing curve with a large enough effect; inconclusive = small, poorly fitted or top-dose-only effect, or effect the other way; inactive = no such curve, though single readings can be large or run the other way.

The record followed here is PubChem BioAssay (NCATS).
Potency is the fitted concentration of half-maximal effect.

The assay in a line: Quantitative High-Throughput drug screen in 47 multiple myeloma cell lines against the NCATS MIPE library collection: PCM6_Riken cell viability assay (AID 1919870). Note: nearly all actives have a fitted effect of over 30% in size. The note with it: CellTiter-Glo ATP, 48 h; series mostly up to 45.8 µM. The procedure, abridged:
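500 cells/well per myeloma line exposed to pinned MIPE 4.0 compounds for 48 h at 37 °C, 5% CO2. Viability read as ATP by CellTiter-Glo luminescence, normalised to DMSO-only (100%) and media-only (0%) wells.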
In general terms: ATP-based viability assays read luminescence as a measure of living cells.
Consider `c1ccc2c(CCNc3ccc(Nc4ccncc4)cc3)c[nH]c2c1`, for which the Potency was 20.9 µM (active).

With `O=C(O)c1ccc2c(c1)nc(Nc1cccc(Cl)c1)c1ccncc12`, the Potency was 2.64 µM (active).

Turning to `O=C(O)Cn1nnc(-c2cc(N3CCC(Oc4cc(F)ccc4Br)CC3)no2)n1`, the Potency result was “inactive”.

Consider `Cc1[nH]c2ccccc2c1CCNCc1ccc(C=CC(=O)NO)cc1`, for which the Potency was 0.0662 µM (active).

Regarding `Nc1ccccc1NC(=O)c1ccc(CNc2nccc(-c3cccnc3)n2)cc1`, the Potency was 2.35 µM (active).

Regarding `Cc1cn(-c2cc(NC(=O)c3ccc(C)c(Nc4nccc(-c5cccnc5)n4)c3)cc(C(F)(F)F)c2)cn1`, the Potency result was “inactive”.

With `CCCn1c(=O)c2[nH]c(-c3cnn(Cc4cccc(C(F)(F)F)c4)c3)nc2n(CC)c1=O`, the Potency entry is “inactive”.

With `O=C(C=Cc1cccnc1)NCCCCC1CCN(C(=O)c2ccccc2)CC1`, the Potency is 0.0264 µM (active).

As to `CNC(=O)c1c(F)cccc1Nc1nc(Nc2cc3c(cc2OC)CCN3C(=O)CN(C)C)nc2[nH]ccc12`, the Potency was 9.35 µM (active).

For the molecule `COc1c(N2C[C@@H]3CCCN[C@H]3C2)c(F)cc2c(=O)c(C(=O)O)cn(C3CC3)c12`, the Potency entry is “inactive”.

`COc1cccc(-c2ccc(NC(=O)C3=C(C(=O)O)CCC3)c(F)c2)c1`: the Potency was 3.32 µM (active).

As to `CC=C1NC(=O)[C@H]2CSSCCC=C[C@H](CC(=O)N[C@H](C(C)C)C(=O)N2)OC(=O)[C@H](C(C)C)NC1=O`, the Potency is 0.001 µM (active).

For the molecule `Cc1cc(CN2CCN(c3c(Br)cnc4nc(-c5ccc(N6CCN(C)CC6)cc5)[nH]c34)CC2)no1`, the Potency was 3.32 µM (active).

In the case of `COc1cc(C(=O)N2CCC(N3CCN(C)CC3)CC2)ccc1Nc1ncc2c(n1)N(C)c1ccccc1C(=O)N2C`, the Potency was 14.8 µM (active).
